Screening results from PubChem.
TDP1 cell noCPT = qHTS for Inhibitors of human tyrosyl-DNA phosphodiesterase 1 (TDP1): qHTS in cells in absence of CPT | DT40 Tdp1-/- hTDP1 cells, no CPT, ATP luminescence, 48 h | Potency, µM (highest dose often 46.2 µM), without a hit: at the top dose activity change, negative = growth inhibition, actives largely listed as inhibitors | 420,000 compounds, 15% hits; further: potency means the concentration at half of the fitted maximal effect; on the % scale 0 is the no-effect control and ±100 the full control effect; nearly all actives have a fitted effect of over 55% in size
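Readout: luminescence from CellTiter-Glo after 30 min in the dark at RT. Cells: DT40 Tdp1-/- with stable hTDP1, 400/well. Exposure: compounds alone, ≥48 hr, 37 °C.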
IL1B secr inh = qHTS for Inhibitors of Inflammasome Signaling: IL-1-beta AlphaLISA Primary Screen; THP-1 LPS/ATP IL-1B secretion, AlphaLISA, 16 h; active compounds read low; activity change, % at 57.5 µM; 360,000 compounds, 4.7% hits; AID 743279, 2014; in the data active means activity change below about -50%; inconclusive means mostly about -30% to -49%; further: on the % scale 0 is the no-effect control and ±100 the full control effect
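Secreted IL-1B measured by AlphaLISA bead assay after 16 h compound exposure of THP-1 cells; compounds (final up to 57.5 uM) added 1 h before LPS (250 ng/mL) and ATP (1.25 mM) stimulation; lower signal means less secretion.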
TDP1 block = qHTS Assay for Inhibitors of Tyrosyl-DNA Phosphodiesterase (TDP1); Potency, µM (top dose mostly 130 µM), for the others: at the top dose activity change, negative = inhibition, most hits filed as inhibitors; 350,000 compounds, 0.28% hits; recombinant TDP1, AlphaScreen DNA substrate cleavage; Tyrosyl-DNA phosphodiesterase 1 (Homo sapiens), Q9NUW8; further: potency means the concentration at half of the fitted maximal effect; on the % scale 0 is the no-effect control and ±100 the full control effect; nearly all actives have a fitted effect of over 40% in size
Target sequence (Q9NUW8 whole entry, looked up): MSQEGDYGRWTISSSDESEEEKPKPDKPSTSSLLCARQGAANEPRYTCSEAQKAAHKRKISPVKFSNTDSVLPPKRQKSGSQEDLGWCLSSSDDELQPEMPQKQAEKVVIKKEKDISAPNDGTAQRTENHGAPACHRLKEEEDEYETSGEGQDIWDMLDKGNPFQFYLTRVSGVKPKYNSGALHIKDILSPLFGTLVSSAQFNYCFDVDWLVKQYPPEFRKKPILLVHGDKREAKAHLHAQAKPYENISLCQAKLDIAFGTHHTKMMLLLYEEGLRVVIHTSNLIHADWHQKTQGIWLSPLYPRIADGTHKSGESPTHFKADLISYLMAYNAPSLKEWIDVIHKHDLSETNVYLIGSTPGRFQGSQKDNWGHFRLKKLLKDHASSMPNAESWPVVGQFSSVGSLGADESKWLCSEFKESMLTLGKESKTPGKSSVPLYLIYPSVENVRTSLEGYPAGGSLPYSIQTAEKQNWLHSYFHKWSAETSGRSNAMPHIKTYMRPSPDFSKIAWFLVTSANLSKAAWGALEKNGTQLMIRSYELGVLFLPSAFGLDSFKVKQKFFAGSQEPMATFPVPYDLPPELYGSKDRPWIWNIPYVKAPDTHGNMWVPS
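E. coli-derived human Tdp1, 1 nM final. Cpd preinc 15 min RT; substrate 15 nM final, 5 min RT; AS bead mix 10 ug/ml final, 10 min RT. Signal loss = tyrosine-FITC cleavage. No-enzyme wells = max signal.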
DT40 TDP1 CPT = qHTS for Inhibitors of human tyrosyl-DNA phosphodiesterase 1 (TDP1): qHTS in cells in presence of CPT | chicken DT40 Tdp1-/-;hTDP1 cells + 20 nM CPT, ATP luminescence, 48 h | Potency, µM (top dose mostly 46.2 µM), inactives show top-dose activity change, negative = growth inhibition, most hits filed as inhibitors | 420,000 compounds, 12% hits | AID 686979, 2013; further: potency means the concentration at half of the fitted maximal effect; on the % scale 0 is the no-effect control and ±100 the full control effect; nearly all actives have a fitted effect of over 55% in size
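Chicken DT40 Tdp1-/- cells stably complemented with human TDP1 were seeded at 400 cells/well in medium containing 20 nM camptothecin, exposed to pin-transferred compounds, and grown at 37 °C for at least 48 hr. Viability was read as ATP luminescence.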
HepG2 viability = qHTS for Inhibitors of TGF-b: Cytotox Counterscreen. Potency, µM (highest dose often 46.1 µM), for inactives: at the highest dose activity change, negative = cytotoxicity, usual class: cytotoxic. HepG2 CAGA-GFP viability, ATP luminescence, 18 h. AID 588856, 2011. 410,000 compounds, 0.76% hits; further: potency means the concentration at half of the fitted maximal effect
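HepG2 CAGA-GFP cells (1000/well, DMEM with 1% FBS) received compound, then TGF-beta at 500 pg/mL final, and were incubated 18 hours at 37 degrees C. Viability was read by CellTiter-Glo luminescence. Media-only wells were set as complete cell-killing and DMSO as no toxicity.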
TGFb SMAD3 inh = qHTS for Inhibitors of TGF-b; 410,000 compounds, 1.2% hits; HepG2 CAGA-GFP TGF-b/SMAD3 reporter, GFP fluorescence, 18 h; TGF-beta stimulated, 500 pg/mL final; Potency, µM (highest dose often 46.1 µM), for inactives: at the top dose activity, negative = inhibition, actives largely listed as inhibitors; AID 588855, 2011; further: potency means the concentration at half of the fitted maximal effect; on the % scale 0 is the no-effect control and ±100 the full control effect; nearly all actives have a fitted effect of over 65% in size
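HEPG2 CAGA-GFP cells (1000/well, DMEM with 1% FBS) were pre-incubated 2 h at 37 degrees C, given compound by pin tool, then stimulated with TGF-beta at 500 pg/mL final for 18 h before per-cell GFP fluorescence imaging.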
Starred values were filed as active, the others as inactive; ? = inconclusive; · = not tested or not shown; [ ] = another dose, or the depositor's remark. A selection: hits, their analogues and other compounds. The true share with any hit is near 18%. Unless noted, the call rests on the fitted dose curve; in most records, active means well fitted curve in the direction sought with a large enough effect; inconclusive means small, poorly fitted or top-dose-only effect, or another doubt; inactive means no such curve, though single readings can be large; an effect the other way counts as inactive or inconclusive.

SMILES | TDP1 cell noCPT | IL1B secr inh | TDP1 block | DT40 TDP1 CPT | HepG2 viability | TGFb SMAD3 inh
CCOc1ccc(N(CC(=O)Nc2cccnc2)S(=O)(=O)c2ccc(C)cc2)cc1 | ? | -12 | -2% | -14% | 4% | 0%
O=[N+]([O-])c1cccc(C2Nc3cccc4cccc(c34)N2)c1 | 21µM* | -8 | 3% | ? | 5% | ?
CC(C)Oc1ccc(C(=O)CCN2CCCCC2)cc1 | ? | -30 | -7% | ? | -33% | -18%
Cc1[nH]c2ccccc2c1C1N2CC3(C)CN1CC(C)(C2)C3=O (stereo unspecified) | -13% | · | 3% | -15% | 1% | -23%
N/C(=N\S(=O)(=O)c1cc(C(F)(F)F)cc(C(F)(F)F)c1)c1ccc(Cl)cc1 | 21µM* | -1 | 3% | 18µM* | -119% | 10µM*
CCOc1ccc(CNC(=O)c2cc3c(=O)n(C)c4ccccc4c3s2)cc1 | 2.6µM* | · | 2% | 9.2µM* | 4% | -14%
Cc1nc(-c2ccc(F)cc2)c(CC(=O)N2CCN(S(=O)(=O)c3cccc(F)c3)CC2)s1 | 15µM* | -2 | · | 21µM* | -28% | -7%
COc1ccc(C(=O)NC2CCSc3ccccc32)cc1F (stereo unspecified) | ? | 10 | -8% | -24% | -13% | -8%
Cc1csc2nc(-c3cccc(NC(=O)c4ccc(S(N)(=O)=O)cc4)c3)cn12 | 16µM* | · | 0% | ? | -16% | 0%
COc1ccc(Cl)cc1NC(=O)CN(C)CC(=O)Nc1ccc(Br)cc1 | ? | -89* | 7% | ? | -4% | 11%
CCOc1ccc2nc(N3CCN(C(=O)CS(=O)(=O)c4ccc(F)cc4)CC3)sc2c1 | 16µM* | · | 3% | 15µM* | -31% | -27%
O=C1NC[C@H](CCCCN2C[C@H](Cc3ccccc3)N(Cc3ccccc3)C(=O)C2=O)N(CCC2CCCCC2)C1=O | 18µM* | 23 | · | -6% | · | ·
COc1ccc(NS(=O)(=O)c2cccc3cccnc23)cc1Cl | 21µM* | -13 | · | ? | -13% | 0%
Cc1ccc(NC(=O)C2CC(=O)N(C(C)C)C2)cc1Cl (stereo unspecified) | 2% | 0 | 7% | -29% | -9% | 1%
Cn1c(=O)c2c(nc(Sc3ncccn3)n2Cc2ccc(Cl)cc2)n(C)c1=O | ? | 15 | 5% | 12µM* | -30% | -11%
CCOC(=O)c1ccc(N2C(=O)c3[nH]nc(-c4ccccc4)c3C2c2ccc(CC)cc2)cc1 (stereo unspecified) | 18µM* | · | 9% | 21µM* | 11µM* | 11µM*
COCOCCn1cc(CN2CCS(=O)(=O)N(Cc3ccc(-c4ccc(Cl)cc4)cc3)C(CC(C)C)C2=O)nn1 (stereo unspecified) | 23µM* | 5 | · | ? | -67% | ?
O=C(Cn1ncn2c(cc3ccccc32)c1=O)NCc1ccc(F)cc1 | 4.1µM* | · | -6% | 5.8µM* | 5% | 0%
O=C(CCc1ccccn1)N1CCCC(N2CCN(c3cccc(C(F)(F)F)c3)CC2)C1 (stereo unspecified) | -29% | -16 | 3% | ? | -2% | -8%
Cc1ccc(N(CC(=O)N2CCCC2)S(C)(=O)=O)c(C)c1 | -15% | 16 | · | -15% | 0% | 13%
COc1ccc(N(C(=O)c2snc(C(N)=O)c2N)C(C(=O)NCc2ccc(F)cc2)c2ccc(O)cc2)cc1 (stereo unspecified) | ? | -88* | 9% | ? | -1% | -23%
Cc1ccccc1-n1c2nc(=O)[nH]c(=O)c-2cc2c(Cl)cccc21 | 0.52µM* | · | 4%[12.3 µM] | 0.82µM* | -29% | -16%
Cc1cccc(Cn2nnc3c(=O)[nH]c(C4CCCN(C(=O)c5ccccc5Cl)C4)nc32)c1 (stereo unspecified) | ? | · | 3% | 26µM* | -6% | -14%
O=C(Nc1ccc(-c2nc3cccnc3s2)cc1)c1ccc(Br)o1 | 8.2µM* | 2 | 7% | 12µM* | -1% | -2%
Cc1ccc(-c2onc(C)c2C)cc1S(=O)(=O)NC1CCCCC1 | 26µM* | · | -5% | ? | -2% | -2%
SMILES | TDP1 cell noCPT | IL1B secr inh | TDP1 block | DT40 TDP1 CPT | HepG2 viability | TGFb SMAD3 inh
CCSc1ncc(Cl)c(C(=O)Nc2ccccc2Cl)n1 | ? | 9 | · | -13% | -14% | -5%
CC(=O)c1cccc(OCC(=O)N(CCC2=CCCCC2)c2c(N)n(Cc3ccccc3)c(=O)[nH]c2=O)c1 | -26% | -3 | · | ? | -61% | ?
Cc1c(Cl)cccc1-c1ccc(C(=O)Nc2ccc(F)cc2)o1 | 9.2µM* | · | -3%[12.3 µM] | 12µM* | -105% | ?
CCCCN1CC(c2nc3ccccc3n2CCCCOc2cc(C)ccc2C)CC1=O (stereo unspecified) | 8.2µM* | · | 9% | 16µM* | -92% | ?
c1ccc(N2CCOCCOCCOCCOCCOCC2)cc1 | -16% | 7 | 2% | -2% | 9% | 0%
NC(=O)c1ccccc1NC(=O)/C=C/c1cccc(Cl)c1 | -13% | ? | 4% | -23% | -21% | 16%
O=C(C(=O)N(Cc1ccccc1)Cc1ccccc1)c1c(-c2ccccc2)[nH]c2ccccc12 | 21µM* | ? | · | 10µM* | -29% | -12%
NC(=S)N/N=C/c1ccc(-c2cccc([N+](=O)[O-])c2)o1 | 3.7µM* | -5 | 8% | 5.2µM* | -12% | ?
CCn1nnc(-c2ccccc2NC(=O)c2cc(OC)c(OC)c(OC)c2)n1 | 15µM* | 8 | 7% | ? | 0% | ?
O=C(O)COc1cccc2c1CCC=C2CCO/N=C(\c1ccccc1)c1cccnc1 | · | · | 14% | · | · | ·
O=C(O)COc1ccccc1/C=N/NC(=O)CSc1nnc(SCc2ccc(Cl)cc2)s1 | -14% | 13 | 4% | -23% | -4% | -13%
CCN1CCN(c2nc3c(C)cccn3c(=O)c2/C=C(\C#N)S(=O)(=O)c2ccc(Cl)cc2)CC1 | -7% | -21 | 5% | -11% | 3% | -15%
